Measurements published in PubChem BioAssay AID602399 (Sanford-Burnham Center for Chemical Genomics, 2012).
Hit rate of the full screen: of about 360,000 compounds, about 2,800 (0.78%) were called active. Cut-off read from the data, not from the text of the source: active = inhibition above about 26%; inactive = the rest. The list comes from a sample in which actives are over-represented; it also holds similar structures and randomly drawn compounds.

tested on: Nicotinate-nucleotide adenylyltransferase NadD (Staphylococcus aureus N315); experiment: inhibitors of S. aureus NadD, primary screen, biochemical, colorimetric, uHTS (AID 602399); settings: purified NadD enzyme, colorimetric absorbance read-out; at 20 µM; hits give high values

SMILES | inhibition
Clc1ccc(-c2cc(C3CCNCC3)[nH]n2)c(Cl)c1 | -5.2% (inactive)
CCCCc1cc(=O)oc2c(C)c(OCC(=O)N3CCC(C(N)=O)CC3)ccc12 | -1.4% (inactive)
Cc1cc(CNCc2c(C(=O)N(C)Cc3ccccc3)nc3ccccn23)nn1C | -2.9% (inactive)
Cc1cccc(C)c1NC(=O)C1(C)c2cccc[n+]2CC(=O)N1Cc1cccs1 (stereo unspecified) | 6.36% (inactive)
CC(C)NC(=O)NC(=O)COC(=O)c1ccc(NC(=O)CC#N)cc1 | 0.78% (inactive)
Cc1cccc(N=C2NC(=O)/C(=C/c3cn(C)c4ccccc34)S2)c1 | 37% (active)
Cc1ccc(S(=O)(=O)N2CCN(C(=O)COC(=O)/C=C/c3cccc(Cl)c3)CC2)c(C)c1 | -1.3% (inactive)
CCc1c(C)c2c(C)[nH]nc2oc1=O | -0.195% (inactive)
CN1CCN(CC#CCC2(O)c3ccccc3-c3ccccc32)CC1 | -2.12% (inactive)
CON(C)S(=O)(=O)c1ccc2c(c1)NC(=O)C1CCCN21 (stereo unspecified) | 10.3% (inactive)
CCCc1nc2c3ccccc3ccn2c1Cc1ccccc1C(F)(F)F | 1.56% (inactive)
COc1ccccc1C(=O)NCC(=O)OCC(=O)Nc1nnc(-c2ccccc2)o1 | 10.3% (inactive)
COC(=O)c1sccc1NC(=O)CSc1ccccc1NS(=O)(=O)c1cc(Cl)ccc1Cl | 8.33% (inactive)
CC(=O)N/C(=N/c1nc(C)cc(C)n1)Nc1ccc(F)cc1F | -3.78% (inactive)
COc1cccc(-c2nn(-c3ccccc3)cc2/C=C(\C#N)C(=O)NCCCn2ccnc2)c1 | 29.3% (active)
CN(C(=O)COC(=O)c1cc(-c2ccco2)nc2ccccc12)C1CCS(=O)(=O)C1 (stereo unspecified) | 87.6% (active)
Cc1ccc(C(=O)NN(CCC#N)C2=NS(=O)(=O)c3ccccc32)cc1 | 2.03% (inactive)
Cc1cccc(C(=O)Nc2ccc(C(=O)/C=C/c3cccs3)cc2)c1 | 18.5% (inactive)
Cc1cc(C)c(C2C3=C(Nc4c2c(C)nn4-c2ccccn2)c2ccccc2C3=O)c(C)c1 (stereo unspecified) | 33.2% (active)
Oc1ccc(C2Nc3cccc4cccc(c34)N2)cc1 | 57.7% (active)
N#CC1=C(SCc2ccc(C#N)cc2)N=C(N)C(c2nc(-c3ccccc3)cs2)C12CCCCC2 (stereo unspecified) | 39.1% (active)
CCOC(=O)c1c(NC(=O)NC(C)(C)C)sc2c1CCN(C)C2 | 0.728% (inactive)

SMILES | inhibition
O=C(OCc1cn(-c2ccc(Cl)c(Cl)c2)nn1)c1ccccc1Cl | 0.666% (inactive)
CC(C)[C@@H]1NC(=O)c2cc([N+](=O)[O-])cc(I)c2NCCC[C@@H](C(=O)NC(CC(=O)O)C(N)=O)NC(=O)[C@H](CO)NC1=O (stereo partly specified) | -2.22% (inactive)
COc1ccc(-c2ccc(CN3C(C(C)C)C(=O)N(Cc4cn(CC5CCCCC5)nn4)CCS3(=O)=O)cc2)cn1 (stereo unspecified) | 4.8% (inactive)
N#CC1=C(N)Oc2c(sc3ccccc23)C1c1ccco1 (stereo unspecified) | 33.4% (active)
CCN(C(=O)CN1CCN(Cc2ccccc2)CC1)c1c(N)n(Cc2ccccc2)c(=O)[nH]c1=O | -5.19% (inactive)
C/C(=N\NC(=O)c1ccc(NS(=O)(=O)c2cccs2)cc1)c1ccc2ccccc2c1 | 11.2% (inactive)
CC1CCN(C(=O)Cn2cc(C(=O)c3ccco3)c3ccccc32)CC1 | 3.46% (inactive)
O=C(CSc1nc2ccc(Nc3nc(N4CCOCC4)nc(N4CCOCC4)n3)cc2s1)NCc1ccco1 | 8.01% (inactive)
O=C(Cc1csc(Nc2nc(=S)[nH]c3ccccc23)n1)NCCCN1CCN(c2cccc(Cl)c2)CC1 | 43.9% (active)
CCCCNC(=O)C[C@@H]1C[C@@]2(C(=O)OCC)CCC=C2N(Cc2cccc3ccccc23)C1=O | -3.88% (inactive)
CC(=O)Nc1ccc(S(=O)(=O)NC2(C(F)(F)F)C(=O)NC(C)=C2C#N)cc1 (stereo unspecified) | -2.54% (inactive)
CCn1c(=N)c(S(=O)(=O)c2ccc(F)cc2)cc2c(=O)n3ccccc3nc21 | 7.46% (inactive)
CCC1C(C#N)=C(SC)NC2=C1C(=O)CC(C)(C)C2 (stereo unspecified) | 0.666% (inactive)
COc1ccc(NC(=O)N(C)C[C@@H]2OCc3cn(nn3)CCCC(=O)N([C@H](C)CO)C[C@H]2C)c(OC)c1 | -0.14% (inactive)
CCc1ccc(C(=O)OCC(=O)NCC(F)(F)F)cc1 | -0.578% (inactive)
O=C(CCc1ccccc1)NNc1ccc(F)cc1 | -2.34% (inactive)
C[C@@H]1CN([C@@H](C)CO)C(=O)c2cccc(NS(=O)(=O)c3ccc(F)cc3)c2O[C@H]1CN(C)C(=O)NC1CCCCC1 | 4.79% (inactive)
Cc1ccc(S(=O)(=O)NC(=O)COc2ccccc2C)cc1 | -3.06% (inactive)
C=CCN1C(=O)C(Cc2ccc(OCC)cc2)SC1=Nc1ccc(C(=O)O)cc1 (stereo unspecified) | -1.51% (inactive)
CCCCNS(=O)(=O)c1ccc(S(=O)(=O)n2cnc3ccccc32)cc1 | 0.725% (inactive)
Cc1ccc(-c2cc(C(=O)N/N=C/C=C/c3ccco3)c3ccccc3n2)cc1C | 53% (active)
Nc1cccnc1Sc1ccccc1 | -5.1% (inactive)

SMILES | inhibition
COc1cccc2c1C(=O)c1c(O)c3c(c(O)c1C2=O)CC(O)(C(C)=NNC(=O)c1ccc(Cl)c(Cl)c1)CC3OC1CC(N)C(O)C(C)O1 (stereo unspecified) | 38.5% (active)
Cc1cc(C(=O)NNS(=O)(=O)c2ccccc2C(F)(F)F)nn1C(C)(C)C | -0.0808% (inactive)
CCOC(=O)C1Sc2[nH]c(=O)sc2C(c2ccc(Cl)cc2)C1C(=O)OCC (stereo unspecified) | 13.4% (inactive)
CC(C#N)(NC(=O)CN1CCN(S(=O)(=O)c2cc(C(F)(F)F)ccc2Cl)CC1)C1CC1 (stereo unspecified) | -1.47% (inactive)
CC(C)(C)C(=O)c1cnc(Nc2ccccc2)s1 | -4.48% (inactive)
Cc1nc(N2CCOCC2)c2c(C)c(C(=O)Nc3ccc(C(F)(F)F)cc3)sc2n1 | -4.82% (inactive)
O=C1CC2(CCCC2)Oc2ccc(Cl)cc21 | -1.24% (inactive)
CCCCc1ccc(NC(=S)N2CCCC(CO)C2)cc1 (stereo unspecified) | -0.962% (inactive)
Cc1ccc(C(=O)N/C(=C\c2cn(C)c3ccccc23)C(=O)N2CCN(C)CC2)cc1 | -3.04% (inactive)
Cc1ccc2sc(NNC(=O)c3ccc4c(c3)OCCO4)nc2c1C | 11.1% (inactive)
N#CCC(=O)Nc1ccc(C(=O)OCC(=O)Nc2sc3c(c2C#N)CCCC3)cc1 | 32.6% (active)
O=C(N/N=C/c1cccc(OC(=O)c2ccc([N+](=O)[O-])cc2)c1)c1cccnc1 | -12.9% (inactive)
CS(=O)(=O)c1sc2nc(-c3ccccc3)cc(-c3ccccc3)c2c1N | 43.8% (active)
Cc1noc(/C=C/c2ccco2)c1S(=O)(=O)N1CCC(C(=O)Nc2ccc(Cl)cn2)CC1 | 16.8% (inactive)
Cc1ccc(S(=O)(=O)NCC(=O)N(CC(=O)NC(C)(C)C)Cc2cccs2)cc1 | -3.65% (inactive)
O=c1c(-c2ccccc2)cnc2n1CCS2 | -3.39% (inactive)
C/C(=N\NC(=O)CNc1cccc2ccccc12)c1ccc(Br)s1 | 64.5% (active)
COc1cccc(CNC(C)C(=O)Nc2ccc(S(=O)(=O)N3CCCC3)cc2)c1 (stereo unspecified) | 0.261% (inactive)
CC(=O)C1=C(C)NC2=C(C(=O)CC(C)(C)C2)C1C (stereo unspecified) | -0.177% (inactive)
CC1(C(=O)NCc2ccc3c(c2)OCO3)CCN1C(=O)Cc1cccc2ccccc12 (stereo unspecified) | -4.65% (inactive)
O=C(CCC(=O)N1CCCC1)Nc1ccc([N+](=O)[O-])cc1 | -6.64% (inactive)
O=C(/C=C/c1ccco1)NC(=S)N1CCCCC1 | 0.202% (inactive)

SMILES | inhibition
O=C(NCC1CCCCC1)NCC1CCCCC1 | 2.72% (inactive)
CC(C)Oc1ccc(/C=C(\NC(=O)/C=C/c2ccco2)C(=O)NCCc2nc3ccccc3[nH]2)cc1 | 40.3% (active)
O=C1CC2(CC(c3ccc(Cl)cc3)=NO2)C(=O)N1c1ccccc1 (stereo unspecified) | -6.96% (inactive)
Cc1ccn2c(-c3csc(Nc4ccc(C(=O)O)cc4)n3)c(C)nc2c1 | -7.16% (inactive)
O=C(NCC(O)c1nc2ccccc2[nH]1)c1ccc(Br)cc1 (stereo unspecified) | -3.28% (inactive)
C=CCn1c(SCc2cccc(F)c2)nc2cc(C(=O)N3CCC(C(N)=O)CC3)ccc2c1=O | -4.38% (inactive)
C=CCc1cccc2cc(C(=O)N3CCN(C(=O)OCC)CC3)c(=O)oc12 | -4.59% (inactive)
CCn1c(=O)cc(SCC(=O)NCc2ccc3c(c2)OCO3)c2ccccc21 | 1.73% (inactive)
Cc1ccsc1/C=N/n1c(=S)[nH]nc(C)c1=O | 1.04% (inactive)
CCOC(=O)C(Sc1ncc(C#N)c(N)n1)C(C)C (stereo unspecified) | 2.12% (inactive)
CCN(CC)c1ccc(NC(=O)CN2C(=O)NC3(CCc4ccccc43)C2=O)cc1 (stereo unspecified) | -4.85% (inactive)
O=C(CCN1CCCCC1)N=Nc1c(O)[nH]c2ccccc12 | -5.32% (inactive)
CCOC(=O)c1ccc(NC(=O)c2c(N)n(C)c(=O)[nH]c2=O)cc1 | -3.34% (inactive)
CCCCn1ccnc1C(=O)c1cccc(S(=O)(=O)N2c3ccccc3CC2C)c1 (stereo unspecified) | 9.25% (inactive)
CC(C)(C)c1cc(P(=O)(c2ccccc2)c2ccccc2)ccc1O | -3.61% (inactive)
Cc1cc(C)n2nc(C(=O)Nc3cccc(S(=O)(=O)N4CCOCC4)c3)nc2n1 | -1.81% (inactive)
COc1ccc(C)cc1NC(=O)c1ccc(-c2ccc(C(C)=O)cc2)o1 | -8.65% (inactive)
C/C(=N\NC(=O)OC(C)(C)C)c1ccc[nH]1 | -6.93% (inactive)
NC(c1ccccc1)c1csc(NC(=O)Nc2cccc(C(F)(F)F)c2)n1 (stereo unspecified) | 3.58% (inactive)
COc1ccc(CN2CCn3ncc(C(=O)Nc4ccc(Cl)cc4Cl)c3C2=O)cc1 | -3.68% (inactive)
